Out of some 52,000 compounds screened, about 4,300 (8.3%) were called active. What follows is part of a selection rich in actives, with near analogues and random picks from the rest. A number with no mark means an inactive call. Cut-off read from the data, not from the text of the source: active = survival mostly below about 52% (no sharp cut-off); inactive = mostly above about 56%.
Tested on: DeltatarO mutant
Test: growth inhibition of S. aureus wild type versus tarO mutant, primary screen, teichoic acid synthesis inhibitors, RN4220, OD600 (AID 463173)
Details: OD600, 18 h, hits give low values, screened at 18.75 µg/mL (by protocol)

Structure (SMILES) | survival
CCCCN(CC)C(=O)c1ccc2c(c1)NC(=O)c1ccccc1S2 | 104%
COc1ccc(C(=O)Nc2nc3nc(C)c(Cl)c(=O)n3[nH]2)cc1 | 100%
CCCc1cnc2c(c1SCc1ccc(C(F)(F)F)cc1)c(=O)n(C)c(=O)n2C | 54%
CCOC(=O)c1cc2c(=O)n3ccccc3nc2n(CC(C)C)c1=NC(=O)C(C)Oc1ccccc1 (stereo unspecified) | 165%
O=C(NCC12CC3CC(CC(C3)C1)C2)c1cc2nc(-c3ccc(Cl)cc3)cc(C(F)(F)F)n2n1 | 31% (active)
CCS(=O)(=O)c1ncc(N(Cc2cccc(F)c2)Cc2ccco2)c(C(=O)Nc2ccccc2Cl)n1 | 64%
O=C(Cc1ccccc1)Nc1sc2c(c1C(=O)Nc1ccccc1Cl)CCC2 | 34% (active)
COc1ccccc1/C=C/c1nc(C#N)c(NC(C)c2ccccc2)o1 (stereo unspecified) | 70%
COc1cc2ccccc2cc1C(=O)Nc1cccc(-c2nc3cc(C)ccc3o2)c1C | 55%
COc1ccc(-c2cc(C(F)(F)F)n3nc(C(=O)O)c(Cl)c3n2)cc1OC | 70%
CCOC(=O)c1ccccc1NC(=O)C1CCN(c2ncnc3c2nc2n3CCCCC2)CC1 | 62%
COc1ccc(-c2noc(CN(C(=O)c3ccc(C)cc3C)C(C)C)n2)cc1 | -3% (active)
Cn1c(C=Nc2ccc(Cl)cc2)nc2ccccc21 | 83%
COc1cccc(C(=O)Nc2ccccc2C(=O)OCc2cc(=O)n3nc(C4CC4)sc3n2)c1 | 65%
Cc1ccc2c(c1)C(=O)OC(C(=O)Nc1ccc(C(=O)O)cc1)C2 (stereo unspecified) | 65%
CC(C)(C)NC(=O)c1oc2ccccc2c1NC(=O)c1ccc(F)cc1 | 71%
COc1ccc(C2CC(=O)c3cc(-c4nc(-c5ccc(Cl)cc5)cs4)c(=O)[nH]c3C2)cc1OC (stereo unspecified) | 59%
CC(C)(C)c1cc(CN2CCOCC2)c(C(=O)O)o1 | 92%
COc1ccc(/C=C/c2nc(C#N)c(N3CCN(c4ccccc4)CC3)o2)cc1OC | 88%

Structure (SMILES) | survival
N#C/C(=C\c1ccc(Cl)cc1)C(=O)NCC1CCCO1 (stereo unspecified) | 44% (active)
Cc1ccccc1OCC(=O)Nc1nnc(S(=O)(=O)N2CCCCCC2)s1 | 73%
O=C(CCSCCc1ccccn1)Nc1cc(F)ccc1F | 79%
COc1ccc(Br)cc1CNC(=O)CN1CCSc2ccccc21 | 88%
CCS(=O)(=O)c1cccc(C(=O)Nc2ccc(-c3nc4ccccc4s3)c(O)c2)c1 | 85%
COc1ccccc1Nc1c2c(nc3ccc(NC(=O)c4ccc(OC)c(OC)c4)cc13)CCCC2 | 59%
O=C(CSc1nc2ccsc2c(=O)n1Cc1ccccc1Cl)NCc1ccc(Cl)cc1 | 101%
Cc1cccc(NC(=O)CSc2nc3c(oc4ccccc43)c(=O)n2C(C)C)c1 | 63%
COc1ccc(OC)c(NC(=O)CSc2c3c(nc4cc(Cl)ccc24)CCCC3)c1 | 86%
Cc1ccc(NC(=O)Cn2c(=O)ccc3cc(S(=O)(=O)N4CCCC4)ccc32)cc1N(C)C | 32% (active)
CCOc1ccc(OC(=O)c2c(-c3ccccc3Cl)noc2C)cc1 | 72%
CCn1c(CNc2nc(-c3ccccc3)cs2)nnc1SCC(=O)c1ccc(OC)cc1 | 87%
COc1cccc(N2CCN(C(=O)c3cnc4c(-c5ccc(F)cc5)c(C)nn4c3C)CC2)c1 | -5% (active)
COc1ccc(-n2nnnc2C2CCN(S(=O)(=O)c3ccc(C)cc3)CC2)cc1 | 99%
COc1ccccc1-c1nc(SCC(=O)Nc2ccc(C)c(C)c2)n[nH]1 | 43% (active)
COc1ccc(C2C(C(=O)Nc3ccccc3)=C(C)Nc3nc(-c4ccccc4)nn32)c(OC)c1 (stereo unspecified) | 82%
O=C(NCCc1ccccc1)C(=O)NCC(c1cccnc1)N1CCN(c2ccc(F)cc2)CC1 (stereo unspecified) | 103%
Cc1c(Cl)cccc1NC(=O)CN(CCc1ccccc1)S(=O)(=O)c1ccccc1 | 49%
Cc1c(C2=CCN(S(=O)(=O)c3cccc(Cl)c3)CC2)c2ccccc2n1CC(=O)N1CCCC1 | 75%

Structure (SMILES) | survival
CCN1CCN(Cc2c(O)ccc3oc(C)c(C(=O)Nc4ccc(C)cc4C)c23)CC1 | 92%
Cc1ccc2c(c1)sc1nc(=O)n(-c3cccc(Cl)c3)c(=O)n12 | 85%
CCSc1nc2c([nH]c3ccccc32)c(=O)n1-c1cccc(OC)c1 | 94%
Fc1ccc(Cc2cn3cc(-c4ccccc4)nc3s2)cc1 | 51% (active)
COc1ccccc1-c1cc(C(=O)Nc2cc(Cl)ccc2O)no1 | 52%
Cc1ccc(NCc2cc3cc4c(cc3n(CC(=O)Nc3ccc(F)cc3F)c2=O)OCCO4)cc1 | 70%
COc1cccc([C@H]2Nc3ccc(S(=O)(=O)Nc4cc(C)ccc4C)cc3[C@H]3C=CC[C@H]32)c1 | 52%
Nc1nnc(CCN2C(=O)CSC2=O)s1 | 95%
Cc1cccc(N2CCN(S(=O)(=O)c3ccc4c(c3)CCCN4C(=O)C3CCC3)CC2C)c1 (stereo unspecified) | 77%
COc1ccc(CNc2nc3ccccc3c3nc(-c4ccccc4)nn23)cc1 | 35% (active)
O=C(NCC12CC3CC(CC(C3)C1)C2)c1cc2nc(-c3ccccc3)cc(C(F)(F)F)n2n1 | -4% (active)
CCOc1ccc(CCNC(=O)CCCn2nc(C)c3sc4ccccc4c3c2=O)cc1 | 72%
CC(C)(C)C1CCc2oc3ccc(NS(=O)(=O)c4ccc(C(=O)O)cc4)cc3c2C1 (stereo unspecified) | 16% (active)
Cc1ccc(C(=O)Nc2ccccc2)cc1S(=O)(=O)Nc1ccc(Br)cc1 | 6% (active)
CC(C)CCNC(=O)C(=O)Nc1c2c(nn1-c1ccc(Cl)cc1)CSC2 | 86%
Cc1ccc(OCCCC(=O)Nc2sc3c(c2C(N)=O)CCC(C)C3)cc1 (stereo unspecified) | 159%
CCc1ccc(Sc2cc(C(=O)O)c3ccccc3n2)cc1 | 78%
Cc1nc2c(c(SCC(=O)Nc3ccccc3C(F)(F)F)n1)CCC2 | 60%

— PubChem BioAssay AID463173 (ICCB-Longwood Screening Facility, Harvard Medical School, 2010)
